The source made the active and inactive calls. Unless noted, the rule behind the calls is not given here.
How the values were obtained:
[1] = tested on: XIP peptide (Xip251-270) binding; assay: XIP fragment 251-270 binding compounds – biochemical, small-molecule microarray, fluorescence 635/667 nm, 0.1 µg/mL protein, primary screen (AID 1182); details: fluorescent protein binding, 635 nm, higher = more signal, called active from +8 up or from −8 down
XIP peptide (Xip251-270) = assay: compounds binding XIP fragment 251-270 – biochemical, small-molecule microarray, fluorescence 635/667 nm, 0.5 µg/mL protein, primary screen (AID 1183); details: fluorescence 635 nm, higher = more signal
[2] = blood-stage malaria parasite viability loss – strain 3D7, DAPI fluorescence, 100 nL, primary screen (AID 1184);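 note: parasites grown inside human red blood cells in medium with human serum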; details: P. falciparum 3D7 growth, 3 d, higher = more signal
[3] = molecular target: Homeobox protein Hox-A13 (Mus musculus) (UniProt Q62424); assay: disruptors of Hoxa13 oligonucleotide interaction – biochemical, fluorescence polarization, labeled oligonucleotide, primary screen (AID 1185); details: Hoxa13:DNA binding, 15 min, higher = more signal, called active from +8 up or from −8 down
Homeobox protein Hox-A13 (Mus musculus), sequence (Q62424 whole entry, looked up): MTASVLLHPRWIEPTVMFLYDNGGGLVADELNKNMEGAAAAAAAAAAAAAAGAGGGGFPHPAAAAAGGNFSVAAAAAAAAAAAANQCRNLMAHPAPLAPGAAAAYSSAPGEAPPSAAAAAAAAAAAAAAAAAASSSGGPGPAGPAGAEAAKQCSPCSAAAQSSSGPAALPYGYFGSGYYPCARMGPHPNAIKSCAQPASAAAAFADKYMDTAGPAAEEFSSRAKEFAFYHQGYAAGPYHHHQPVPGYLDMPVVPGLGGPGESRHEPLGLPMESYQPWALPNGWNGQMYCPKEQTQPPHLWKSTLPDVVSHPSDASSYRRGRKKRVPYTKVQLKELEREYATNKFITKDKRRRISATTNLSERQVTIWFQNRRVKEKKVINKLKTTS

[4] = blockers of DNA damage checkpoint Chk1 activation – imaging, HeLa, hydroxyurea, phospho-Chk1 antibody, percent positive cells, primary screen (AID 1186); details: hydroxyurea-induced phospho-Chk1 immunofluorescence imaging, higher = more signal
[5] = blockers of DNA damage checkpoint Chk1 activation – imaging, HeLa, hydroxyurea, phospho-Chk1 nuclear intensity, primary screen (AID 1187); details: hydroxyurea-induced phospho-Chk1 immunofluorescence imaging, higher = more signal

| SMILES | composite z-score [1] | composite z-score (XIP peptide (Xip251-270)) | z-score [2] | z-score [3] | z-score [4] | z-score [5] |
| --- | --- | --- | --- | --- | --- | --- |
| CCOC(=O)C[C@H]1[C@H](OC(=O)c2cc3ccccc3oc2=O)[C@@H](NC(=O)c2ccc3ccccc3c2)c2cc(OCCCO)ccc2N1C(=O)Cc1ccc(OC)cc1 | 0.515 (inactive) | 0.335 | -0.791 | -2.96 (inactive) | 0.204 (inactive) | -0.322 (inactive) |
| COc1ccc([Si](C)(C)[C@H]2[C@H](CCO)O[C@@]3(C(=O)N(Cc4ccccc4)c4ccc(N5CCOC5=O)cc43)[C@@H]2C)cc1 | 0.16 (inactive) | 0.52 | -1.75 | -3.27 (inactive) | -0.796 (inactive) | -0.721 (inactive) |
| COC(=O)[C@@]1(Cc2ccc(F)cc2)[C@H]2c3cc(C(=O)N4CCCC4)n(CC4CC4)c3C[C@H]2CN1C(=O)c1ccccc1 | 1.84 (inactive) | 0.245 | -1.36 | -4.69 (inactive) | 0.396 (inactive) | 0.0021 (inactive) |
| CN1C(=O)[C@@]2(Cc3ccccc3)N=C(c3ccc(OCCCO)cc3)O[C@H]2c2ccccc21 | 1.11 (inactive) | 0.687 | -2.26 | -4.01 (inactive) | -0.632 (inactive) | -0.864 (inactive) |
| CCOC(=O)C[C@H]1[C@H](OC(=O)c2ccccc2-c2ccccc2)[C@@H](NC(=O)c2ccccc2)c2cc(OCCCO)ccc2N1C(=O)c1ccccc1 | -0.101 (inactive) | -0.127 | -1.39 | -4.85 (inactive) | 0.972 (inactive) | 0.528 (inactive) |
| C=C/C=C/[C@@H]1C(=C)CN([C@@H](Cc2ccccc2)C(=O)OC)[C@H]1[C@@H](O)Cc1ccccc1 | 0.661 (inactive) | 0.58 | 0.135 | -1.8 (inactive) | -0.176 (inactive) | 0.221 (inactive) |
| O=C(N1CCOCC1)[C@@]1(CCS(=O)(=O)c2ccccc2)N=C(c2ccc(OCCCO)cc2)O[C@H]1c1ccccc1 | 1.79 (inactive) | 0.747 | -1.39 | -5.53 (inactive) | 0.0192 (inactive) | 0.249 (inactive) |
| CCCCCN1CC=CC23O[C@@H]4C=CCOC(=O)[C@@H]4[C@H]2C(=O)N(CCO)[C@@H]3C1=O (some centres undefined) | 0.647 (inactive) | -0.311 | 1.34 | -3.88 (inactive) | -0.542 (inactive) | -0.562 (inactive) |
| COC(=O)[C@@]1(Cc2ccc(OC)cc2)[C@H]2c3cc(C(=O)N4CCCC4)n(Cc4ccc(S(C)(=O)=O)cc4)c3C[C@H]2CN1C(=O)c1ccccc1 | 0.807 (inactive) | 0.511 | -1.42 | -3.91 (inactive) | 0.364 (inactive) | 0.202 (inactive) |
| C=C(COC)/C(=C/C[C@@H](OC(=O)c1ccncc1)c1ccccc1OCCO)c1cc(C(=O)OC)ccc1OC | -0.115 (inactive) | -0.728 | -2.97 | -4.02 (inactive) | 0.386 (inactive) | 0.77 (inactive) |
| CCOC(=O)C1=CCC(c2ccccc2)N(S(=O)(=O)c2ccc([N+](=O)[O-])cc2)C1 (centres undefined) | 0.0444 (inactive) | -0.165 | -0.198 | -1.91 (inactive) | 0.268 (inactive) | -0.0449 (inactive) |
| CC1(C)C(=O)C(c2ccccc2)=C2CN3C(=O)N(CCc4ccccc4)C(=O)C3(Cc3ccc(F)cc3)C=C21 (centres undefined) | 0.2 (inactive) | 0.328 | -1.81 | -1.99 (inactive) | 0.478 (inactive) | -0.173 (inactive) |
| CCc1cccc(NC(=O)O[C@H]2[C@H](OC(=O)Nc3ccccc3)[C@H](OC(=O)Nc3ccccc3)[C@@H](OC)O[C@@H]2CO)c1 | 1.54 (inactive) | 0.829 | -1.49 | -5.74 (inactive) | 0.156 (inactive) | 0.628 (inactive) |
| COc1ccc(C#Cc2ccc3c(c2)[C@]2(C(=O)N3)[C@H](C(=O)Nc3nc4ccccc4s3)[C@H]3C(=O)O[C@H](c4ccccc4)[C@H](c4ccccc4)N3[C@@H]2c2ccccc2OCCO)cc1 | 0.416 (inactive) | 0.598 | -2.21 | -0.889 (inactive) | -0.347 (inactive) | -0.392 (inactive) |
| O=C1c2ccccc2[C@](Cc2ccccc2I)(C(=O)NC2CC2)[C@H](c2ccc(CO)cc2)N1Cc1ccccc1C(F)(F)F | 0.135 (inactive) | 0.59 | -1.89 | -4.02 (inactive) | -0.0771 (inactive) | -0.189 (inactive) |
| CN(C)C(=O)[C@@]1(Cc2ccccc2)COC(c2ccc(OCCCO)cc2)=N1 | 0.205 (inactive) | 0.845 | -0.627 | -6.02 (inactive) | -1.01 (inactive) | -1.03 (inactive) |
| CCOC(=O)C1=CCC(c2ccco2)N(S(=O)(=O)c2ccc(C)cc2)C1 (centres undefined) | 0.397 (inactive) | 0.704 | -0.0601 | -4.57 (inactive) | -0.641 (inactive) | -0.942 (inactive) |

| SMILES | composite z-score [1] | composite z-score (XIP peptide (Xip251-270)) | z-score [2] | z-score [3] | z-score [4] | z-score [5] |
| --- | --- | --- | --- | --- | --- | --- |
| C=CCC(OC(C)=O)[C@@H]1[C@@H](N(Cc2ccc(-c3cccc(C(F)(F)F)c3)o2)C(=O)c2ccc(C)cc2)c2cc(OCCCO)ccc2N1C(=O)Cc1ccc(OC)cc1 (some centres undefined) | -0.635 (inactive) | -0.0047 | -0.549 | -0.791 (inactive) | -0.159 (inactive) | 0.0947 (inactive) |
| C=CCN1C(=O)[C@]2(O[C@H](CCO)[C@@H]([Si](C)(C)c3ccc(OC)cc3)[C@@H]2C)c2cc(NC(=O)c3ccc(OC)cc3)ccc21 | -0.129 (inactive) | 0.456 | -2.64 | -5.32 (inactive) | -0.97 (inactive) | -0.881 (inactive) |
| C=CCNC(=O)[C@@H]1[C@H]2C(=O)O[C@H](c3ccccc3)[C@H](c3ccccc3)N2[C@H](c2ccc(O)cc2)[C@@]12C(=O)N(C(=O)OCCOC)c1ccc(C#CCCO)cc12 | 2.07 (inactive) | 0.749 | 1.05 | -3.19 (inactive) | 0.116 (inactive) | -0.365 (inactive) |
| C=CC1c2cc(O)c(OC)cc2CCN1Cc1ccc([N+](=O)[O-])o1 (centres undefined) | 0.835 (inactive) | 0.905 | -0.83 | -4.18 (inactive) | -0.131 (inactive) | 0.406 (inactive) |
| COc1ccc([Si](C)(C)[C@@H]2[C@@H](CC(=O)N3Cc4ccccc4C[C@H]3CO)O[C@]3(C(=O)N(Cc4ccc(N5CCC5=O)cc4)c4ccccc43)[C@H]2C)cc1 | 1.08 (inactive) | 0.682 | -2.64 | -0.855 (inactive) | -0.169 (inactive) | 0.14 (inactive) |
| CC(C)CNC(=O)[C@@]1(c2ccc([N+](=O)[O-])cc2)CC(=O)N(C2CCCCC2)[C@@H]1c1ccc(CO)cc1 | 0.32 (inactive) | 0.104 | -0.672 | -2.24 (inactive) | 0.0803 (inactive) | 0.515 (inactive) |
| COCC1=C2[C@@H](CCc3ccccc3)OB(O)C[C@@H]2[C@@H]2C(=O)N(C)C(=O)[C@@H]2C1 | 0.0872 (inactive) | 0.763 | 1.22 | -7.72 (inactive) | 0.684 (inactive) | 1.24 (inactive) |
| COc1ccc(C(O)C2C=CC3C(=O)N(c4ccccc4)C(=O)C3N2Nc2ccccc2)cc1 (centres undefined) | 0.348 (inactive) | 0.572 | 0.913 | -3.76 (inactive) | 0.0679 (inactive) | -0.392 (inactive) |
| COCCCNC(=O)[C@@]1(Sc2ccc(C)cc2)CC(=O)N(C(C)C)[C@@H]1c1ccc(CO)cc1I | 0.287 (inactive) | 0.609 | -1.63 | -4.13 (inactive) | 0.121 (inactive) | 0.579 (inactive) |
| COCCOC(=O)N1C(=O)[C@@]2(c3cc(C#CC4(O)CCCCCC4)ccc31)[C@H](C(=O)N1CCN(c3ncccn3)CC1)[C@H]1C(=O)O[C@H](c3ccccc3)[C@H](c3ccccc3)N1[C@@H]2c1ccccc1OCCO | 1.01 (inactive) | 0.61 | -2.07 | -0.77 (inactive) | -0.0411 (inactive) | 0.0349 (inactive) |
| CCCC=C(CCC)[C@@H](NC(=O)CCc1ccccc1)c1ccc(C(F)(F)F)cc1 | -0.143 (inactive) | 0.75 | -1.65 | -3.8 (inactive) | 0.007 (inactive) | -0.287 (inactive) |
| COCCOC(=O)N1C(=O)[C@@]2(c3cc(C#CCC(C(=O)OC)C(=O)OC)ccc31)[C@H](c1ccc(OCCO)cc1)N1[C@H](c3ccccc3)[C@H](c3ccccc3)OC(=O)[C@H]1[C@@H]2C(=O)Nc1nc2ccccc2s1 | 0.0047 (inactive) | 0.59 | -0.512 | 2.1 (inactive) | -0.365 (inactive) | -0.632 (inactive) |
| CCOC(=O)C1=C[C@@H](c2ccccc2)N(S(=O)(=O)c2ccc(C)cc2)[C@H]1c1ccccc1 | 0.598 (inactive) | 0.303 | -0.346 | 0.0724 (inactive) | 0.667 (inactive) | 0.529 (inactive) |
| CC(C)C[C@@H]1NC(=O)[C@H]2C[C@@H](C(=O)NCCCCCN)[C@@H](c3cccc(OCCO)c3)N2C1=O | 1.35 (inactive) | 0.853 | 0.304 | -3.68 (inactive) | -0.242 (inactive) | 0.0992 (inactive) |
| CC(C)OC(=O)CC(=O)CC(O)c1ccc([N+](=O)[O-])cc1 (centres undefined) | 0.319 (inactive) | 0.469 | 0.697 | -1.67 (inactive) | -0.0884 (inactive) | -0.438 (inactive) |
| CN1C(=O)C2C(C1=O)C1C=C(CCCO)C2C(c2cccs2)N1Cc1cc2c(cc1Br)OCO2 (centres undefined) | 0.0841 (inactive) | 0.757 | -0.654 | -8.9 (active) | 0.214 (inactive) | 0.228 (inactive) |
| O=C(NCCN1CCOCC1)[C@@H]1c2ccccc2C(=O)N(Cc2ccccc2)[C@H]1c1ccc(CO)cc1 | -0.181 (inactive) | -0.314 | 0.681 | -3.79 (inactive) | -0.697 (inactive) | -0.974 (inactive) |

— PubChem BioAssay
